Results filed as inconclusive are left out. Activity calls are given as the source filed them. Calls follow the shape of the dose curve; as a rule, active = well fitted curve in either direction with a large enough effect (not every such curve was filed as active); inconclusive = small, poorly fitted or top-dose-only effect, or another doubt; inactive = flat fitted curve, though single readings scatter.
Test: NFAT Signaling Pathway (AID 444);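 also: carbachol stimulus at about its EC50 of 1 µM final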
Details: Jurkat NFAT-bla M1, carbachol, beta-lactamase ratio, 5 h; at 17.2 µM (top of the series) unless noted
How it was run: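 Jurkat cells with NFAT-driven β-lactamase reporter and co-expressed M1 receptor, stimulated with carbachol (final 1 uM, ~EC50), compound titration, 5 h at 37 °C. CCF4 loaded 1 h at RT; 460/530 nm ratio gave %activity and AC50.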
% is scaled to controls: 0 for no effect and ±100 for the full control effect.

Activity change, negative = inhibition, inactive:
COc1cccc(OC)c1OCC(C)CNCC1CCCO1 (stereo not given) -18.8%, CCCC(C)n1[nH]c(=O)cc1N (stereo not given) 8.48%, CCCCCOc1ccc(Cl)cc1CN1CCOCC1 4.03%, Cc1nc2oc(C(=O)c3ccc(Br)cc3)c(N)c2c2c1COC(C)(C)C2 27.3%, Cc1nc2sc3c(NCc4ccco4)ncnc3c2c2c1COC(C)(C)C2 -8.41%, CCOC(=O)N1CCN(c2ncnc3c2cnn3-c2ccc(OC)cc2)CC1 10.2%, CCCSc1nnc(NC(=O)Nc2ccccc2)s1 -25.9%, COC(=O)NC(Nc1sc2c(c1C(N)=O)CCCC2)(C(=O)OC)C(F)(F)F (stereo not given) 11.9%, N#Cc1nc(-c2cccs2)oc1NCc1ccccc1 -20.6%, CCOC(=O)C1CCN(c2nc3ccccc3nc2C(C#N)C(=O)OC(C)C)CC1 (stereo not given) 8.02%, C=CCc1c(C)c(C#N)c2nc3ccccc3n2c1N1CCN(C)CC1 4.5%, CCC1=C(C(=O)OC)C(c2cc(OC)ccc2OC)C(C#N)=C(N)O1 (stereo not given) -14.5%, COc1ccc(C(=O)N/C(N)=N/c2nc3ccccc3o2)cc1 -19%, COC(=O)c1sc(NC(=O)c2oc3ccccc3c2C)nc1C -8%, COCCNc1cc(C)c(C#N)c2nc3ccccc3n12 12.9%, Cc1ccc(Cn2ncc3c(N4CCN(c5ccc(C)cc5)CC4)ncnc32)cc1 -24.6%, COc1cc(C2C(C#N)=C(N)Oc3cc(C)n(CCc4ccccc4)c(=O)c32)cc2c1OCO2 (stereo not given) -4.95%, Cc1cccc(N2CN=c3s/c(=C\c4ccncc4)c(=O)n3C2)c1 -17.2%, CCOC(=O)CSc1nc(N)c2c3c(sc2n1)CCCC3 -14.4%, CCOC(=O)c1c(-c2cccs2)csc1NC(=O)c1ccncc1 27.6%, Cc1sc(-n2c(C)cc(/C=N/n3cnnc3)c2C)c(C#N)c1C -9.91%, COCCOC(=O)c1c(C)oc2ccc(OC(=O)COc3c(F)c(F)c(F)c(F)c3F)cc12 -2.9%, CCC1(C)Cc2c(sc(NC(=O)CCC(=O)O)c2C#N)CO1 (stereo not given) 0.708%, CCOc1ccc(S(=O)(=O)N(C)CCO)cc1-c1nc2c(C(C)(C)C)nn(C)c2c(=O)[nH]1 6.99%, COc1cccc(-c2nc(NCc3ccco3)c3ccccc3n2)c1O 7.35%, CCNCc1cc2cc(C)ccc2[nH]c1=O -15.2%, O=P(O)(c1ccccc1)c1ccccc1O 7.27%, COc1ccc(OCC(O)Cn2c(Nc3cccc(C)c3)nc3c2c(=O)n(C)c(=O)n3C)cc1 (stereo not given) 8.48%, Cc1nc2sc3c(c2c(=O)o1)CC(C)(C)OC3 -10.1%, CC(C)Cc1nc(N2CCN(C(=O)C(C)C)CC2)c(C#N)c2c1CCC2 -19.4%, CCN1CCc2c(C#N)c(N3CCCCC3)nc(N3CCOCC3)c2C1 -1.02%, Nc1nnc(Cc2ccc(Cl)c(Cl)c2)s1 2.08%, CC(=NC1CCCC1)c1c(C)[nH]n(-c2nc3ccccc3s2)c1=O -20.1%, O=C(Nc1ccc2c(c1)OCCO2)c1ccc(Br)o1 6.17%, CN=c1sc2ccccc2n1CC(O)COCc1ccco1 (stereo not given) 1.06%, CCn1cc(C(=O)NCc2ccco2)c(=O)c2cc(F)c(N3CCN(C(=O)c4ccco4)CC3)cc21 -28.1%, C=CCOc1nc2c(c(=O)n(Cc3ccc(Cl)c(Cl)c3)c(=O)n2C)n1C -2.4%, CCCSC1=C(C#N)C(c2ccc(OC)cc2)C2=C(CC(C)(C)CC2=O)N1 (stereo not given) -24.7%, CCOC(=O)c1ccc(-n2c(=O)[nH]c3ccccc3c2=O)cc1 6.82%, COc1ccc(C(=O)c2oc3nc(C)cc(C)c3c2N)cc1 13%

Test: Stat Signaling Pathway (AID 446);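 also: ME-180 cervical cancer cells given 40 pM IL-6 alongside compound; SIE-controlled beta-lactamase reporter measured as 460/530 nm FRET emission ratio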
Details: ME-180 (cervical carcinoma) SIE beta-lactamase reporter, IL-6 stimulated, 5 h; at 17.2 µM (top of the series) unless noted
How it was run: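 Compound effects on IL-6-induced STAT reporter activity were measured in ME-180 cells. After overnight culture, cells were co-treated with 40 pM IL-6 for 5 hrs before beta-lactamase substrate loading at room temperature.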

activity, negative = inhibition, inactive:
COc1cccc(OC)c1OCC(C)CNCC1CCCO1 (stereo not given) 10.2%, CCCC(C)n1[nH]c(=O)cc1N (stereo not given) 3.57%, CCCCCOc1ccc(Cl)cc1CN1CCOCC1 4.37%, Cc1nc2oc(C(=O)c3ccc(Br)cc3)c(N)c2c2c1COC(C)(C)C2 0.926%, Cc1nc2sc3c(NCc4ccco4)ncnc3c2c2c1COC(C)(C)C2 -18.1%, CCOC(=O)N1CCN(c2ncnc3c2cnn3-c2ccc(OC)cc2)CC1 -2.17%, CCCSc1nnc(NC(=O)Nc2ccccc2)s1 -19.6%, COC(=O)NC(Nc1sc2c(c1C(N)=O)CCCC2)(C(=O)OC)C(F)(F)F (stereo not given) 5.04%, N#Cc1nc(-c2cccs2)oc1NCc1ccccc1 -1.04%, CCOC(=O)C1CCN(c2nc3ccccc3nc2C(C#N)C(=O)OC(C)C)CC1 (stereo not given) -8.74%, C=CCc1c(C)c(C#N)c2nc3ccccc3n2c1N1CCN(C)CC1 3.98%, CCC1=C(C(=O)OC)C(c2cc(OC)ccc2OC)C(C#N)=C(N)O1 (stereo not given) 4.21%, COc1ccc(C(=O)N/C(N)=N/c2nc3ccccc3o2)cc1 -5.99%, COC(=O)c1sc(NC(=O)c2oc3ccccc3c2C)nc1C 18.1%, COCCNc1cc(C)c(C#N)c2nc3ccccc3n12 4.06%, Cc1ccc(Cn2ncc3c(N4CCN(c5ccc(C)cc5)CC4)ncnc32)cc1 -13.5%, COc1cc(C2C(C#N)=C(N)Oc3cc(C)n(CCc4ccccc4)c(=O)c32)cc2c1OCO2 (stereo not given) -6.08%, Cc1cccc(N2CN=c3s/c(=C\c4ccncc4)c(=O)n3C2)c1 -0.937%, CCOC(=O)CSc1nc(N)c2c3c(sc2n1)CCCC3 -14.2%, CCOC(=O)c1c(-c2cccs2)csc1NC(=O)c1ccncc1 1.61%, Cc1sc(-n2c(C)cc(/C=N/n3cnnc3)c2C)c(C#N)c1C -17%, COCCOC(=O)c1c(C)oc2ccc(OC(=O)COc3c(F)c(F)c(F)c(F)c3F)cc12 1.17%, CCC1(C)Cc2c(sc(NC(=O)CCC(=O)O)c2C#N)CO1 (stereo not given) 9.62%, CCOc1ccc(S(=O)(=O)N(C)CCO)cc1-c1nc2c(C(C)(C)C)nn(C)c2c(=O)[nH]1 -3.41%, COc1cccc(-c2nc(NCc3ccco3)c3ccccc3n2)c1O -8.59%, CCNCc1cc2cc(C)ccc2[nH]c1=O 2.05%, O=P(O)(c1ccccc1)c1ccccc1O 8.28%, COc1ccc(OCC(O)Cn2c(Nc3cccc(C)c3)nc3c2c(=O)n(C)c(=O)n3C)cc1 (stereo not given) -15.9%, Cc1nc2sc3c(c2c(=O)o1)CC(C)(C)OC3 -8.31%, CC(C)Cc1nc(N2CCN(C(=O)C(C)C)CC2)c(C#N)c2c1CCC2 7.39%, CCN1CCc2c(C#N)c(N3CCCCC3)nc(N3CCOCC3)c2C1 18.4%, Nc1nnc(Cc2ccc(Cl)c(Cl)c2)s1 4.97%, CC(=NC1CCCC1)c1c(C)[nH]n(-c2nc3ccccc3s2)c1=O -8.78%, O=C(Nc1ccc2c(c1)OCCO2)c1ccc(Br)o1 6.03%, CN=c1sc2ccccc2n1CC(O)COCc1ccco1 (stereo not given) -2.56%, CCn1cc(C(=O)NCc2ccco2)c(=O)c2cc(F)c(N3CCN(C(=O)c4ccco4)CC3)cc21 -28.5%, C=CCOc1nc2c(c(=O)n(Cc3ccc(Cl)c(Cl)c3)c(=O)n2C)n1C 7.85%, CCCSC1=C(C#N)C(c2ccc(OC)cc2)C2=C(CC(C)(C)CC2=O)N1 (stereo not given) -13%, CCOC(=O)c1ccc(-n2c(=O)[nH]c3ccccc3c2=O)cc1 2.95%, COc1ccc(C(=O)c2oc3nc(C)cc(C)c3c2N)cc1 -8.18%

Source: PubChem BioAssay (NCATS)
